The whole screen tested about 5,500 compounds, of which about 2,000 (36%) were called active. Another 18% or so got no clear call; they are omitted. No stated cut-off is given here; in the data, active means normalized growth mostly below about 0.91 (no sharp cut-off); inconclusive means no clear call, values can overlap the other calls; inactive means mostly above about 0.92. The list shows a part of the results.
Assay: chemical genetic growth profiling, strain panel (AID 1159580);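 further: tested at 20 µM; growth read once vehicle control cultures reached saturation at 30 °C; 1 = growth at the plate median or of vehicle wells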
Conditions: S. cerevisiae deletion strains, growth OD

Measured: normalized growth

CC1(C)CC(O)C2(C)CCC3(C)C(=CCC4C5(C)CCC(O)C(C)(CO)C5CCC43C)C2C1 (configuration not stated)
inactive: locus YAL021C, strain ccr4, stronger effect = lower value 1.02 | locus YAL026C, strain drs2, stronger effect = lower value 1.03 | locus YAL030W, strain snc1, stronger effect = lower value 1.02 | locus YBL061C, strain skt5, stronger effect = lower value 1.03 | locus YBR009C, strain hhf1, stronger effect = lower value 1.02 | locus YBR023C, strain chs3, stronger effect = lower value 1.03 | locus YBR171W, strain sec66, stronger effect = lower value 1.03 | locus YBR231C, strain swc5, stronger effect = lower value 1.03 | locus YBR279W, strain paf1, stronger effect = lower value 1.02 | locus YCL011C, strain gbp2, stronger effect = lower value 1.03 | locus YCL016C, strain dcc1, stronger effect = lower value 1.03 | locus YCL061C, strain MRC1, stronger effect = lower value 1.02 | locus YCL069W, strain vba3, stronger effect = lower value 1.03 | locus YCR088W, strain abp1, stronger effect = lower value 1.03 | locus YDL005C, strain med2, stronger effect = lower value 1.03 | locus YDL040C, strain nat1, stronger effect = lower value 1.03 | locus YDR001C, strain nth1, stronger effect = lower value 1.02 | locus YDR069C, strain doa4, stronger effect = lower value 1.04 | locus YDR137W, strain rgp1, stronger effect = lower value 0.956 | locus YDR159W, strain sac3, stronger effect = lower value 1.04 | locus YDR195W, strain ref2 1 | locus YDR297W, strain sur2, stronger effect = lower value 1.02 | locus YDR334W, strain swr1, stronger effect = lower value 1.03 | locus YDR335W, strain msn5, stronger effect = lower value 1.03 | locus YDR392W, strain spt3, stronger effect = lower value 1.03 | locus YEL003W, strain gim4, stronger effect = lower value 1.02 | locus YEL037C, strain rad23, stronger effect = lower value 1.02 | locus YEL061C, strain CIN8 (second series), stronger effect = lower value 1.02 | locus YER015W, strain faa2, stronger effect = lower value 1.02 | locus YER016W, strain bim1, stronger effect = lower value 1.03 | locus YER111C, strain swi4, stronger effect = lower value 1.03 | locus YER155C, strain BEM2 (second series), stronger effect = lower value 1.04 | locus YFR010W, strain ubp6, stronger effect = lower value 1.03 | locus YGL167C, strain pmr1, stronger effect = lower value 1.02 | locus YGL173C, strain kem1, stronger effect = lower value 1.03 | locus YGL227W, strain vid30, stronger effect = lower value 1.03 | locus YGL240W, strain doc1, stronger effect = lower value 1.02 | locus YGL253W, strain hxk2, stronger effect = lower value 1.03 | locus YHR013C, strain ard1, stronger effect = lower value 1.04 | locus YHR027C, strain rpn1, stronger effect = lower value 1.02 | locus YHR142W, strain chs7, stronger effect = lower value 1.03 | locus YJL092W, strain hpr5, stronger effect = lower value 1.03 | locus YJL095W, strain BCK1 (second series), stronger effect = lower value 1.04 | locus YJL115W, strain asf1, stronger effect = lower value 1.04 | locus YJL129C, strain trk1, stronger effect = lower value 1.04 | locus YJL154C, strain vps35, stronger effect = lower value 1.02 | locus YJL164C, strain tpk1, stronger effect = lower value 1.03 | locus YJL166W, strain qcr8, stronger effect = lower value 1.02 | locus YJL187C, strain SWE1, stronger effect = lower value 1.02 | locus YKL160W, strain elf1, stronger effect = lower value 1.02 | locus YKR026C, strain gcn3, stronger effect = lower value 1.04 | locus YKR091W, strain srl3, stronger effect = lower value 1.03 | locus YLL001W, strain dnm1, stronger effect = lower value 1.03 | locus YLL026W, stronger effect = lower value 1.03 | locus YLL041C, strain sdh2, stronger effect = lower value 1.03 | locus YLR027C, strain aat2, stronger effect = lower value 1.03 | locus YLR221C, strain rsa3, stronger effect = lower value 1.02 | locus YLR258W, strain gsy2, stronger effect = lower value 1.04 | locus YLR262C, strain YPT6 (second series), stronger effect = lower value 0.994 | locus YLR320W, strain mms22, stronger effect = lower value 1.04 | locus YLR342W, strain FKS1, stronger effect = lower value 1.02 | locus YLR357W, strain rsc2, stronger effect = lower value 1.02 | locus YLR370C, strain arc18, stronger effect = lower value 1.03 | locus YLR384C, strain iki3, stronger effect = lower value 1.03 | locus YML120C, strain ndi1, stronger effect = lower value 1.04 | locus YMR058W, strain fet3, stronger effect = lower value 1.02 | locus YMR125W, strain sto1, stronger effect = lower value 1.04 | locus YMR129W, stronger effect = lower value 1.02 | locus YMR205C, strain PFK2, stronger effect = lower value 1.03 | locus YMR231W, strain pep5, stronger effect = lower value 1.03 | locus YNL071W, strain lat1, stronger effect = lower value 1.02 | locus YNL209W, strain ssb2, stronger effect = lower value 1.03 | locus YNL248C, strain rpa49, stronger effect = lower value 1.02 | locus YNL322C, strain KRE1 (second series), stronger effect = lower value 1.02 | locus YNR049C, strain mso1, stronger effect = lower value 1.04 | locus YOR001W, strain rrp6, stronger effect = lower value 1.04 | locus YOR070C, strain gyp1, stronger effect = lower value 1.03 | locus YOR080W, strain dia2, stronger effect = lower value 1.03 | locus YOR083W, strain WHI5, stronger effect = lower value 1.02 | locus YOR106W, strain vam3, stronger effect = lower value 1.03 | locus YOR265W, strain rbl2, stronger effect = lower value 1.03 | locus YOR270C, strain vph1, stronger effect = lower value 1.03 | locus YOR290C, strain snf2, stronger effect = lower value 1.03 | locus YPL051W, strain arl3, stronger effect = lower value 1.02 | locus YPL078C, strain atp4, stronger effect = lower value 1.03 | locus YPL106C, strain sse1, stronger effect = lower value 1.05 | locus YPL240C, strain hsp82, stronger effect = lower value 1.03

From PubChem BioAssay AID1159580 (chemical genetic matrix, 2015)
